The results in this text go back to PubChem BioAssay (NCATS).

SMILES strings stand for the structures. Several values for one entry are separate records, joined by “and”; a condition that tells them apart may be missing. Equal entries are not always repeated.

A short description of the assay: qHTS profiling for inhibitors of Plasmodium falciparum (DD2) proliferation (AID 743323). The following applies: lower = more inhibition; at 28.7 µM (top of the series). The procedure, abridged: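 SYBR Green fluorescence (ex 485, em 535 nm) of lysed cultures gives parasite DNA content; wells normalized to artemisinin (0.29 uM) and DMSO controls. Infected red cells: 0.3% parasitemia, 2.5% hematocrit, 72 h, 37 C.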
Turning to `O=C(O)C(=O)c1cn(Cc2ccccc2)c2ccc(-c3ccc(OC(F)(F)F)cc3)cc12`, the activity, percent of control amounted to 90.7%. With `COC1(CS(=O)c2ccccc2)CCN(CCc2c[nH]c3ccc(F)cc23)CC1` (centres undefined), the activity, percent of control was 44.5%. With `Oc1cc(Cl)ccc1Oc1ccc(Cl)cc1Cl`, the activity, percent of control came to 2.03%.

On to `C[C@@H]1[C@@H](CC(C[C@H]2O[C@@H]3O[C@]4(C)CC[C@@H]5[C@H](C)CC[C@@H]([C@H]2C)[C@@]35OO4)C[S+](=O)([O-])c2ccc(COC(=O)N(C)C)cc2)O[C@@H]2O[C@]3(C)CC[C@H]4[C@H](C)CC[C@@H]1[C@@]24OO3` (some centres undefined), for which the activity, percent of control was -0.0428%. The result for `CCCCC/C=C\C/C=C\C/C=C\C/C=C\CCCC(=O)NC1CC1` reads 5.26%. Regarding `COc1ccc(C(=O)c2c(C)n(CCN3CCOCC3)c3ccccc23)cc1`, the activity, percent of control came to 102%. The result for `CNC(=O)N1N=C(c2ccc(N)cc2)c2cc3c(cc2CC1C)OCO3` (centres undefined) reads 92.1%; that for `CC(O)(CS(=O)(=O)c1ccc(F)cc1)C(=O)Nc1ccc(C#N)c(C(F)(F)F)c1` (centres undefined), 89.3%. As for `CNC(=O)c1ccc(N2C(=S)N(c3ccc(C#N)c(C(F)(F)F)c3)C(=O)C23CCC3)cc1F`, the activity, percent of control came out at 76.1%. The result for `COC[C@H]1OC(=O)c2coc3c2[C@@]1(C)C1=C(C3=O)C2CCC(=O)[C@@]2(C)C[C@H]1OC(C)=O` (some centres undefined) reads 57.9%; that for `CN(C)CCN(C)CCc1ccc(Cl)c(Cl)c1`, 25%. In the case of `C[C@@H]1[C@@H](C(=O)C[C@H]2O[C@@H]3O[C@]4(C)CC[C@@H]5[C@H](C)CC[C@@H]([C@H]2C)[C@@]35OO4)O[C@@H]2O[C@]3(C)CC[C@H]4[C@H](C)CC[C@@H]1[C@@]24OO3`, the activity, percent of control is -0.0237%.

For the compound `COc1cc([C@@H]2c3cc4c(cc3[C@H](O)[C@H]3COC(=O)[C@H]23)OCO4)cc(OC)c1OC`, the activity, percent of control is 62.7% and 121%. `CS(=O)c1ccc(-c2nc(-c3ccc(F)cc3)c(-c3ccncc3)[nH]2)cc1` (centres undefined): the activity, percent of control turned out to be 56.4%. The result for `Cc1cc(SCc2sc(-c3ccc(C(F)(F)F)c(F)c3)nc2C)ccc1OCC(=O)O` reads 90.7%; that for `C=C(C)[C@H]1Cc2c(ccc3c2O[C@@H]2COc4cc(OC)c(OC)cc4[C@@H]2C3=O)O1`, 97.6%.

On to `Cc1sc2c(c1C)C(c1ccc(Cl)cc1)=N[C@@H](CC(=O)OC(C)(C)C)c1nnc(C)n1-2`, for which the activity, percent of control was 14.6%. The result for `CC1=C2C[C@@H]3[C@@H](CC=C4C[C@@H](O)CC[C@@]43C)[C@@H]2CC[C@]12O[C@H]1C[C@H](C)CN[C@H]1[C@H]2C` reads 39%.

On to `Cn1c(CCCC(=O)O)nc2cc(N(CCCl)CCCl)ccc21`, for which the activity, percent of control turned out to be 105%.
